# Measured values: the supplement of paper PMC8728848
# Shown is part of a subset that was picked to be rich in the strongest signals.
# B1: Epa3to1 (Candida glabrata) (protein)
# chain: MGSSHHHHHHSSGLVPRGSHMKRELSSQNPFGYPIGCSPQDVAIIPGLTMELYSYPIVSGTPPNCYDASYVDPEYPRTGYLKRKMVGKSTGVTGNLNYKYSVEKACMVKYGNLPAGYNYNEPLTVSNFTMILYGYFKAQTTGLHTFFVNADDLLYINFGAGNAFDCCKREDSKTKLGEYVAYDIWHVDSSKNKVSLFLEKDLYYPIRMFFNNREYDSSLDLSFSVNGATDQISDFSGYLYSVPDQPDTCPAHIGYDTTCR
# What was measured:
# Test in all cases: glycan array binding signal (z-score within array); higher = stronger binding
# Settings in all cases: glycan notation: IUPAC condensed, linker removed
# [1] = target: Fuc(a1-2)Gal(b1-3)GalNAc(b1-3)Gal(a1-4)Gal(b1-4)Glc
# In short: (§1)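 Columns mapping to the same glycan were averaged after glycan names were converted to IUPAC-condensed notation. The data come from 3228 arrays in the Consortium for Functional Glycomics database, limited to those with an available protein sequence. Binding is reported as a within-array Z-score averaged across arrays of one protein sequence and across linkers.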
# [2] = target: Fuc(a1-2)Gal(b1-3)[Fuc(a1-4)]GlcNAc(b1-2)Man(a1-3)[Fuc(a1-2)Gal(b1-3)[Fuc(a1-4)]GlcNAc(b1-2)Man(a1-6)]Man(b1-4)GlcNAc(b1-4)[Fuc(a1-6)]GlcNAc(b1-4)[Fuc(a1-6)]GlcNAc
# In short: as §1
# [3] = target: Fuc(a1-2)[Gal(a1-3)]Gal(b1-3)GlcNAc(b1-3)GalNAc
# In short: as §1
# [4] = target: Fuc(a1-2)[Gal(a1-3)]Gal(b1-4)GlcNAc(b1-6)GalNAc
# In short: as §1
# [5] = target: Fuc(a1-2)[GalNAc(a1-3)]Gal(b1-3)GlcNAc
# In short: as §1
# [6] = target: Fuc(a1-2)[GalNAc(a1-3)]Gal(b1-3)GlcNAc(b1-2)Man(a1-3)[Fuc(a1-2)[GalNAc(a1-3)]Gal(b1-3)GlcNAc(b1-2)Man(a1-6)]Man(b1-4)GlcNAc(b1-4)[Fuc(a1-6)]GlcNAc
# In short: as §1
# [7] = target: Fuc(a1-3)[Gal(b1-4)]Glc6S
# In short: as §1
# [8] = target: Fuc(a1-3)[Gal(b1-4)]GlcNAc(b1-2)Man(a1-3)[Fuc(a1-3)[Gal(b1-4)]GlcNAc(b1-2)Man(a1-6)]Man(b1-4)GlcNAc(b1-4)[Fuc(a1-6)]GlcNAc
# In short: as §1
# [9] = target: Fuc(a1-3)[GalNAc(b1-4)]GlcNAc6S
# In short: as §1
# [10] = target: Gal(a1-3)Gal(b1-3)GlcNAc(b1-2)Man(a1-3)[Gal(a1-3)Gal(b1-3)GlcNAc(b1-2)Man(a1-6)]Man(b1-4)GlcNAc(b1-4)GlcNAc
# In short: as §1
# [11] = target: Gal(a1-3)Gal(b1-3)GlcNAc(b1-3)GalNAc
# In short: as §1
# [12] = target: Gal(a1-3)Gal(b1-4)GlcNAc(b1-6)GalNAc
# In short: as §1
# [13] = target: Gal(a1-3)Gal(b1-4)[Fuc(a1-3)]GlcNAc(b1-2)Man(a1-3)[Gal(a1-3)Gal(b1-4)[Fuc(a1-3)]GlcNAc(b1-2)Man(a1-6)]Man(b1-4)GlcNAc(b1-4)GlcNAc
# In short: as §1
# [14] = target: Gal(a1-4)GlcNAc
# In short: as §1
# [15] = target: Gal(a1-6)Glc
# In short: as §1
# [16] = target: Gal(b1-3)GalNAc(b1-4)Gal(b1-4)Glc
# In short: as §1
# [17] = target: Gal(b1-3)GlcNAc(a1-6)Gal(b1-4)GlcNAc
# In short: as §1
# [18] = target: Gal(b1-3)GlcNAc(b1-3)Gal(b1-3)GlcNAc
# In short: as §1
# [19] = target: Gal(b1-3)GlcNAc(b1-3)Gal(b1-4)GlcNAc
# In short: as §1
# [20] = target: Gal(b1-3)GlcNAc(b1-3)Gal(b1-4)[Fuc(a1-3)]GlcNAc(b1-6)[Gal(b1-3)GlcNAc(b1-3)]Gal(b1-4)Glc
# In short: as §1
# [21] = target: Gal(b1-3)[Fuc(a1-4)]GlcNAc(b1-2)Man
# In short: as §1
# [22] = target: Gal(b1-3)[Fuc(a1-4)]GlcNAc(b1-3)Gal(b1-4)[Fuc(a1-3)]GlcNAc
# In short: as §1
# [23] = target: Gal(b1-3)[Neu5Ac(a2-6)]GalNAc
# In short: as §1
# [24] = target: Gal(b1-4)GlcNAc(b1-2)Man(a1-3)[Gal(b1-4)GlcNAc(b1-2)Man(a1-6)][GlcNAc(b1-4)]Man(b1-4)GlcNAc(b1-4)[Fuc(a1-6)]GlcNAc
# In short: as §1
# [25] = target: Gal(b1-4)GlcNAc(b1-2)Man(a1-3)[GlcNAc(b1-4)][Gal(b1-4)GlcNAc(b1-2)Man(a1-6)]Man(b1-4)GlcNAc(b1-4)GlcNAc
# In short: as §1
# [26] = target: Gal(b1-4)GlcNAc(b1-2)Man(a1-3)[Man(a1-6)]Man(b1-4)GlcNAc(b1-4)GlcNAc
# In short: as §1
binder,measurement,setting,value
B1,glycan array binding signal (z-score),[1],-0.161
same,glycan array binding signal (z-score),[2],-0.07
same,glycan array binding signal (z-score),[3],-0.274
same,glycan array binding signal (z-score),[4],-0.462
same,glycan array binding signal (z-score),[5],0.225
same,glycan array binding signal (z-score),[6],-0.204
same,glycan array binding signal (z-score),[7],0.568
same,glycan array binding signal (z-score),[8],0.093
same,glycan array binding signal (z-score),[9],-0.498
same,glycan array binding signal (z-score),[10],0.169
same,glycan array binding signal (z-score),[11],-0.594
same,glycan array binding signal (z-score),[12],0.248
same,glycan array binding signal (z-score),[13],-0.206
same,glycan array binding signal (z-score),[14],3.41
same,glycan array binding signal (z-score),[15],1.7
same,glycan array binding signal (z-score),[16],5.3
same,glycan array binding signal (z-score),[17],0.409
same,glycan array binding signal (z-score),[18],-0.713
same,glycan array binding signal (z-score),[19],-0.502
same,glycan array binding signal (z-score),[20],-0.061
same,glycan array binding signal (z-score),[21],-0.37
same,glycan array binding signal (z-score),[22],-0.87
same,glycan array binding signal (z-score),[23],5.48
same,glycan array binding signal (z-score),[24],-0.745
same,glycan array binding signal (z-score),[25],-0.291
same,glycan array binding signal (z-score),[26],3.23
